In the OligoGym collection one finds sensor-assay potency score (higher = more potent) data, which are given here for 17 sequences.
Also: reference of the scale not given here.

The first assay addresses GPAA1. Kind of assay: pooled miR-30 sensor sort-seq; sequence = guide strand. Conditions: shRNA.
For the sequence TATAGCGCTCGTGGGTCTCATC, the sensor-assay potency score (higher = more potent) was -1.61.

With AAAACCAGCGCCAAGAACCAGG, the sensor-assay potency score (higher = more potent) is -1.17.

On to TAGCTCAGCACGCACAACGGCG, for which the sensor-assay potency score (higher = more potent) is -1.38.

As for TTCCGGGAGAAACTCTGCGTGT, the sensor-assay potency score (higher = more potent) is -1.01.

The sequence TTCTCCGACATGTAAGTGCGCT returned a sensor-assay potency score (higher = more potent) of -0.864.

The sequence TGAGCTTGCGGAACATGCCCTC showed a sensor-assay potency score (higher = more potent) of -0.336.

TTTCCGGGAGAAACTCTGCGTG gave a sensor-assay potency score (higher = more potent) of -0.575.

The next assay deals with GPATCH3. The assay is described as above. Conditions: shRNA.
TGTACACACAAGCTCTTCCTGC registered a sensor-assay potency score (higher = more potent) of -0.536.

For the sequence TAAGCCTCTGAGCTTGAGCCAA, the sensor-assay potency score (higher = more potent) was -0.945.

TTAGAGACCAAAGACAAGCGGT gave a sensor-assay potency score (higher = more potent) of 0.0667.

For the sequence TAAAATAGCTCCGTAAATGGGC, the sensor-assay potency score (higher = more potent) was -0.362.

TTAGGGCAGAGTTAGGAGCGGC came in with a sensor-assay potency score (higher = more potent) of -0.764.

In turn, TTGAGCTCAATCTCCTCCTCAA gave a sensor-assay potency score (higher = more potent) of 0.169.

Sequence TATTTCTTCACCCTCTGCTGTA displayed a sensor-assay potency score (higher = more potent) of -0.595.

With TAAAACACCAGGCCAGAGCCAC, the sensor-assay potency score (higher = more potent) is -0.98.

Regarding TCTGTCATAGTACACACTCATG, the sensor-assay potency score (higher = more potent) was -1.69.

TTCCGTGACGTCGCACACCCAA returned a sensor-assay potency score (higher = more potent) of -0.81.
